Values joined by “and” are separate entries in the source; they are usually repeats but may differ in a detail not shown here. Equal entries are not always repeated. Records with an inconclusive call do not appear. Some compounds were tested as several samples or in several runs, with calls that do not always agree. Active and inactive are the calls of the source. The call rests on the fitted dose curve; in most records, active means well fitted curve in the direction sought with a large enough effect; inconclusive means small, poorly fitted or top-dose-only effect, or another doubt; inactive means no such curve, though single readings can be large; an effect the other way counts as inactive or inconclusive.

For 15 compounds, Potency and activity (max response) results are on record in PubChem BioAssay (NCATS).

Assay [1] can be described thus: Viability qHTS for spleen associated tyrosine kinase inhibitor (SYKi) naive MV4-11 cells (AID 1963823). Further: nearly all actives have a fitted effect of over 40% in size. The essentials: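 Seeding of 500 SYKi-naive MV4-11 cells per well onto pre-dispensed compounds preceded a 72 hr incubation at 37 C. Luminescent CellTiter-Glo signal, read after 10 min at room temperature, reflected viable cells.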
(In general: Quantitative high-throughput screening tests each substance at several concentrations.)

The nature of assay [2]: Viability qHTS for spleen associated tyrosine kinase inhibitor (SYKi) drug resistant MV4-11 cells (AID 1963824). Further: nearly all actives have a fitted effect of over 35% in size. Put shortly:
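CellTiter-Glo luminescence, read 10 min after reagent addition, reports viability after a 72 hr compound exposure. Cells are an MV4-11 line made resistant to SYK inhibition, seeded at 500 per well onto compound-containing plates.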

The nature of assay [3]: Quantitative highthroughput screen to assess conditional lethalithy of NOMO1 cells grown in RPMI1640 with untreated serum (RPMI+s) (AID 1963876). Further: nearly all actives have a fitted effect of over 35% in size.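 On Viability: 100% = DMSO wells and 0% = empty wells without cells.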 Put shortly:
(§1)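 Each medium arm—HPLM with 10% dialyzed FBS, or RPMI1640 with 5 mM glucose and 10% untreated or dialyzed FBS—was screened against an 11-point, 3-fold compound titration for 48 h at 37 °C, with CellTiter-Glo luminescence as endpoint.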

Assay [4] in a line: Quantitative highthroughput screen to assess conditional lethalithy of NOMO1 cells grown in RPMI1640 with dialyzed fetal bovine serum (RPMI+ds) (AID 1963877). Further: nearly all actives have a fitted effect of over 30% in size.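 On Viability: series mostly up to about 46 µM; 100% = DMSO control wells and 0% = empty wells.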 The essentials: as §1
Assay [5] in a line: Quantitative highthroughput screen to assess conditional lethalithy of NOMO1 cells grown in Human Plasma-Like Medium with dialyzed fetal bovine serum (HPLM+ds) (AID 1963878). Further: nearly all actives have a fitted effect of over 35% in size.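 On Viability: 100% = DMSO wells and 0% = empty wells on each plate.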 The essentials: as §1
Assay [6] in a line: Quantitative highthroughput screen to assess conditional lethalithy of P12 Ichikawa cells grown in Human Plasma-Like Medium with dialyzed fetal bovine serum (HPLM+ds) (AID 1963879). Further: nearly all actives have a fitted effect of over 35% in size. On Viability: series mostly up to about 46 µM. As to conditions: Potency: viability. Put shortly: as §1
Assay [7] is described as follows: Quantitative highthroughput screen to assess conditional lethalithy of P12 Ichikawa cells grown in RPMI1640 with dialyzed fetal bovine serum (RPMI+ds) (AID 1963880). Further: nearly all actives have a fitted effect of over 35% in size.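 On Viability: 100% = DMSO wells and 0% = empty wells on each plate.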 As to conditions: Potency: P12-Ichikawa viability. The essentials: as §1
Assay [8] in a line: Quantitative highthroughput screen to assess conditional lethalithy of P12 Ichikawa cells grown in RPMI1640 with untreated serum (RPMI+s) (AID 1963881). Further: nearly all actives have a fitted effect of over 35% in size.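 On Viability: series mostly up to about 46 µM; 100% = DMSO wells and 0% = empty wells without cells.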 As to conditions: Potency: viability. Put shortly: as §1
Assay [9] is described as follows: Quantitative highthroughput screen to assess conditional lethalithy of SEM cells grown in RPMI1640 with unreated serum (RPMI+s) (AID 1963883). Further: nearly all actives have a fitted effect of over 35% in size.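 On Viability: 100% = DMSO wells and 0% = empty wells without cells.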 The essentials: as §1
Assay [10] can be described thus: Quantitative highthroughput screen to assess conditional lethalithy of SEM cells grown in RPMI1640 with dialyzed fetal bovine serum (RPMI+ds) (AID 1963884). Further: nearly all actives have a fitted effect of over 35% in size.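 On Viability: series mostly up to about 46 µM; 100% = DMSO control wells and 0% = empty wells without cells.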 Put shortly:
as §1

Assay [11] in a line: Cellular viability qHTS for adrenocortical cancer (ACC) cell line SW-13 (AID 1963989). Further: nearly all actives have a fitted effect of over 65% in size.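 On activity (max response): cells grown in serum-free medium with ITS supplement; on the % scale 0 is the no-effect control and ±100 the full control effect.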 The note with it: SW-13 ACC cells viability, CellTiter-Glo, 48 h; activity (max response): stronger effect = lower value. Put shortly: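 IC50 and maximal-response values come from four-parameter logistic fits of titration data. SW-13 cells in serum-free medium received compounds (up to 46 uM final) for 48 h before CellTiter-Glo luminescence.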

Assay [12] in a line: Cellular viability qHTS for adrenocortical cancer (ACC) cell line NCI-H295R (AID 1963990). Further: nearly all actives have a fitted effect of over 60% in size. The essentials:
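Adrenocortical carcinoma cells, suspended at 300 000 cells/mL in serum-free DMEM plus ITS, rested overnight before pin transfer of compound. After two days' incubation, ATP-dependent luminescence was recorded and curve-fitted.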

The nature of assay [13]: Quantitative highthroughput screen to assess conditional lethalithy of SEM cells grown in Human Plasma-Like Medium with dialyzed fetal bovine serum (HPLM+ds) (AID 1963882). Further: nearly all actives have a fitted effect of over 35% in size. On Viability: series mostly up to about 46 µM. The essentials:
as §1
Potency means the concentration at half of the fitted maximal effect.

Consider `CC(C)(C)OC(=O)Nc1ccc(-c2cc(C(=O)NCCCCCCC(=O)NO)no2)cc1`, for which the Potency in assay [1] is 1.48 µM (active); in assay [2] it was 1.48 µM (active); in [3] it was 8.33 µM (active); in assay [4], 9.35 µM (active); in assay [5], 8.33 µM (active); in [6], 2.64 µM (active). The Potency in [7] was 1.05 µM (active); in [8], 2.35 µM (active); in assay [9] it was 1.48 µM (active); in assay [10], 1.32 µM (active); in assay [11] it was 15.8 µM (active); in assay [12], 2.82 µM (active).
With `COc1cc(NS(=O)(=O)c2ccc(N)cc2)nc(OC)n1`, the Potency entry in [1], in assay [2], in assay [3], in assay [4], in assay [5] and in assay [6] was “inactive” in each case. Moreover, the Potency entry in [7], in assay [8], in assay [9], in assay [10] and in assay [12] was “inactive” throughout. Moreover, in assay [11], the activity (max response) is -1.49% (inactive).
With `O=c1cc(N2CCOCC2)oc2c(-c3ccccc3)cccc12`, the Potency was 5.9 µM (active) in [1]; “inactive and 9.34 µM (active)” in [2]. Besides, the Potency result in [3], in [4], in [5], in assay [6], in assay [7] and in assay [8] was “inactive” in each case. Also, in assay [9], the Potency entry is “inactive”.
For `NCCc1cnc[nH]1`, the Potency in assay [1] was 13.3 µM (active). Also, the Potency entry in assay [2], in [3], in assay [4], in assay [5], in assay [6] and in assay [7] was “inactive” each time. For the same compound, the Potency entry in [8], in assay [13] and in assay [12] was “inactive” in each case. The activity (max response) in assay [11] is 7.56% (inactive) and -0.338% (inactive).
`COc1cc2ncnc(Nc3cccc(Br)c3)c2cc1OC`: the Potency in [1] was 4.68 µM (active); in [2], 6.51 µM (active) and 5.25 µM (active). Moreover, the Potency entry in assay [3], in assay [4], in assay [5], in assay [6], in assay [7] and in assay [8] was “inactive” each time. Further, the Potency entry in [13], in assay [9] and in [12] was “inactive” in each case.
Regarding `CNC(=O)c1ccc2cc(C3(O)CCn4cncc43)ccc2c1` (configuration not stated), the Potency result in assay [1], in assay [2], in [3], in assay [4], in assay [5] and in assay [6] was “inactive” throughout. Besides, the Potency entry in assay [7], in assay [8], in [9] and in assay [10] was “inactive” throughout. The activity (max response) in assay [11] is -3.07% (inactive).
On to `C[C@H](CCC(=O)O)[C@H]1CCC2C3C[C@H](O)[C@@H]4C[C@H](O)CC[C@]4(C)C3CC[C@@]21C` (some centres not stated), for which the Potency result in [1], in [2], in assay [3], in assay [4], in assay [5] and in [6] was “inactive” each time. Further, the Potency result in assay [7], in assay [8], in assay [9] and in assay [12] was “inactive” throughout. Also, in assay [11], the activity (max response) was 1.86% (inactive).
Turning to `CCCn1c(=O)c2[nH]c(C34CC5CC3C[C@@H](C5)C4)nc2n(CCC)c1=O`, the results for the Potency in assay [1] and in assay [2] were 18.6 µM (active) and 16.6 µM (active), respectively. Also, the Potency result in assay [3], in [4], in assay [5], in assay [6], in assay [7] and in assay [8] was “inactive” each time. For the same compound, the Potency entry in assay [13], in assay [10] and in [12] was “inactive” each time. The activity (max response) in [11] was -4.88% (inactive).
Consider `O[C@@H](COc1cccc2ncccc12)CN1CCN(C2c3ccccc3[C@@H]3[C@H](c4ccccc42)C3(F)F)CC1` (some centres not stated), for which the Potency in assay [1] was 5.9 µM (active) and 9.2 µM (active); in assay [2], 6.61 µM (active) and 9.2 µM (active); in assay [11] it was 20.6 µM (active); in assay [12], 3.55 µM (active). The Potency result in [3], in assay [4], in assay [5], in assay [6], in assay [7] and in assay [8] was “inactive” in each case. Moreover, the Potency result in [10] was “inactive”.
As to `NC(=O)c1cccc(-c2cc(Nc3ccc(OC(F)(F)F)cc3)ncn2)c1`, the Potency in assay [1] was 10.3 µM (active) and 5.25 µM (active); in assay [2], 9.2 µM (active) and 5.9 µM (active); in assay [11], 15.8 µM (active). For the same compound, the Potency entry in assay [3], in assay [4], in assay [5], in [6], in assay [7] and in assay [8] was “inactive” in each case.
In the case of `O=c1cc(N2CCOCC2)oc2c(-c3cccc4c3sc3ccccc34)cccc12`, the Potency in assay [1] is 1.48 µM (active); in assay [2], 1.86 µM (active); in [11], 25.1 µM (active); in [12], 12.6 µM (active). Also, the Potency entry in [3], in [4], in assay [5], in [6], in assay [7] and in [8] was “inactive” in each case.
Take `COc1ccc(F)c(F)c1C(=O)c1cnc(NC2CCN(S(C)(=O)=O)CC2)nc1N`: the Potency is 0.651 µM (active) in assay [1]; 580 nM (active) and 742 nM (active) in assay [2]; 4.69 µM (active) in assay [3]; 6.62 µM (active) in assay [4]; 4.18 µM (active) in assay [5]; 20.9 µM (active) in assay [6]. The Potency in assay [8] is 11.8 µM (active); in assay [13] it was 4.69 µM (active); in assay [9] it was 4.18 µM (active); in [10], 5.9 µM (active); in [11] it was 3.55 µM (active); in [12], 3.16 µM (active).
Regarding `Cc1cn[nH]c1`, the Potency entry in assay [1], in assay [3], in assay [4], in assay [6], in assay [7] and in assay [8] was “inactive” in each case. In addition, the Potency result in [10] and in assay [12] was “inactive” throughout. The Potency entry is “inactive and 18.6 µM (active)” in assay [2]; 16.6 µM (active) in assay [5]. Besides, the activity (max response) in assay [11] is 12.7% (inactive) and 11.3% (inactive).
Turning to `CCNc1cc(NC2CCC(O)CC2)nc(Nc2ccc3c(ccn3Cc3ccccc3)c2)n1` (configuration not stated), the Potency in [1] is 8.33 µM (active); in [2] it was 14.6 µM (active). The Potency entry in [3], in assay [4], in [5], in assay [6], in assay [7] and in [13] was “inactive” throughout. Also, in assay [12], the Potency entry was “inactive”. Further, in assay [11], the activity (max response) is -9.82% (inactive).
In the case of `C[Se]CCC(N)C(=O)O` (configuration not stated), the Potency entry in [1], in [2], in assay [3], in assay [4], in assay [5] and in assay [6] was “inactive” throughout. For the same compound, the Potency result in [7], in assay [8] and in assay [12] was “inactive” each time. In addition, the activity (max response) in assay [11] is -4.29% (inactive).
